This is part of a sample that, as a whole, favours compounds with a hit. Of some 79,000 tested, about 15% had one in any assay. Cut-off read from the data, not from the text of the source: active = growth inhibition above about 70%; inactive = the rest.
Experiments:
[1] = NCI Yeast Anticancer Drug Screen. Data for the rad50 strain (AID 155);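 note: 0% = growth of vehicle-only cultures of the same strain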; settings: S. cerevisiae rad50 strain growth inhibition; at 50.0 µM; hits give high values
Method in brief: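 Relative growth inhibition (compound vs vehicle) was measured in yeast with a defined repair-gene alteration.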

[2] = NCI Yeast Anticancer Drug Screen. Data for the mec2-1 strain (AID 157); settings: S. cerevisiae mec2-1 strain, at 50.0 µM, hits give high values
Method in brief: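 Readout is yeast growth inhibition, normalised to vehicle-treated controls, in the mec2-1 strain exposed to compound.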

[3] = NCI Yeast Anticancer Drug Screen. Data for the sgs1 mgt1 strain (AID 161);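 note: 0% = growth of cultures given vehicle only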; settings: S. cerevisiae sgs1 mgt1 strain, at 50.0 µM, hits give high values
Method in brief: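 Growth of a repair-deficient yeast mutant was monitored after compound treatment and expressed as inhibition relative to vehicle-treated cultures.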

[4] = NCI Yeast Anticancer Drug Screen. Data for the cln2 rad14 strain (AID 165);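 note: 0% = growth equal to vehicle treated cultures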; settings: S. cerevisiae cln2 rad14 strain, at 50.0 µM, hits give high values
Method in brief: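 Relative to vehicle controls, growth inhibition of compound-treated cln2 rad14 yeast was recorded.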

[5] = NCI Yeast Anticancer Drug Screen. Data for the bub3 strain (AID 167); settings: S. cerevisiae bub3 mutant strain, at 50.0 µM, hits give high values
Method in brief: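 Screening used yeast with an engineered genetic alteration affecting cell cycle control. Compound-exposed cultures were compared with vehicle cultures, and reduced growth was taken as inhibition.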

[6] = NCI Yeast Anticancer Drug Screen. Data for the mlh1 rad18 strain (AID 175); settings: S. cerevisiae mlh1 rad18 strain growth inhibition; at 50.0 µM; hits give high values
Method in brief: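 Test agents were incubated with a yeast strain of defined genotype (DNA damage repair defect). Inhibition of growth was derived by comparison with vehicle-exposed cultures.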

Measured: growth inhibition

O=C(O)c1c(Br)c(Br)c(Br)c(Br)c1C(=O)Nc1cccc2c(O)cccc12
inactive: [1] 42.4% | [2] 24.9% | [3] 25.2% | [4] 14.4% | [5] 24.3% | [6] 44.9%

Fc1ccccc1/C=C/c1cnnc2ccccc12
inactive: [1] 19.9% | [2] 11.1% | [3] 16.1% | [4] -20.4% | [5] 5.2% | [6] 3.15%

O=C(c1ccccc1)c1c[nH]c(=O)[nH]c1=O
inactive: [1] -17.1% | [2] 10.2% | [3] -3% | [4] -3.2% | [5] 0.4% | [6] -26.9%

COc1cccc(C=O)c1[O-].COc1cccc(C=O)c1[O-].[Zn+2]
inactive: [1] 52.4% | [2] 17.9% | [3] 56.7% | [4] 32.2% | [5] 11.8% | [6] 66%

CC(C)NCC(O)COc1cccc2ccccc12 (stereo unspecified)
inactive: [1] 19.4% | [2] -32.2% | [3] 31.1% | [4] 20.6% | [5] 14.9% | [6] 11.1%

C=C(C)C(=O)N1c2ccc(OC)cc2CC1C(=O)OCC (stereo unspecified)
inactive: [1] -1.6% | [2] 16.6% | [3] 7.05% | [4] 12.8% | [5] 15.8% | [6] 4.55%

NS(=O)(=O)c1ccc2cc(S(N)(=O)=O)ccc2c1
inactive: [1] 19.1% | [2] 13.5% | [3] 22.4% | [4] 15.5% | [5] 23.1% | [6] 25.8%

O=C(O)c1csc(C(=O)O)c1
inactive: [1] 8.5% | [2] -1.1% | [3] 9.05% | [4] 2.3% | [5] 12.4% | [6] 8.35%

Cc1ccc(NC(=O)/C=C/c2ccccc2)cc1
inactive: [1] -2.85% | [2] -8.1% | [3] -3.15% | [4] -3.95% | [5] 10.2% | [6] 10.9%

CCOC(CN=C=S)OCC
inactive: [1] 4.25% | [2] -3.95% | [3] 16.6% | [4] 9.05% | [5] -3.35% | [6] 4.65%

O=C1NC=NC1c1ccccc1 (stereo unspecified)
inactive: [1] -2.25% | [2] -10.4% | [3] -9.9% | [4] -24.8% | [5] -3.65% | [6] -11.5%

CCOC(=O)/C(C#N)=C(O)\C(=C\c1ccc(Cl)cc1)NC(=O)c1ccc(NC(C)=O)cc1
inactive: [1] 8.9% | [2] -0.3% | [3] -17.4% | [4] 9.2% | [5] -8.1% | [6] 5.65%

O=C(O)CCc1ccc(NC(=O)CCl)cc1
inactive: [1] 4.05% | [2] 14.6% | [3] 17.3% | [4] 8.35% | [5] 5.45% | [6] 14.7%

CCC(C)NC(=O)/C=C/C(=O)NC(C)CC (stereo unspecified)
inactive: [1] 5.4% | [2] -4.25% | [3] -5.75% | [4] -29.7% | [5] 4.95% | [6] 8.5%

c1ccc2cc(C3OCC4(CCC4)CO3)ccc2c1
inactive: [1] 11.6% | [2] -1.35% | [3] 3.1% | [4] -26.8% | [5] 24.8% | [6] -6.9%

C1CCC(CN2CCN(CC3CCCCO3)CC2)OC1 (stereo unspecified)
inactive: [1] -2.4% | [2] -11.5% | [3] -1.05% | [4] -41.8% | [5] 0.25% | [6] 3.05%

BrC1C2=C(c3ccccc31)C(Br)c1ccccc12 (stereo unspecified)
inactive: [1] 14.9% | [2] 4.05% | [3] 15.3% | [4] 28.8% | [5] -12.3% | [6] 1.7%

CC#CC(O)(C(=O)OC1CCCN(C)C1)C1=CC=CCC1 (stereo unspecified)
inactive: [1] 11.7% | [2] 8.25% | [3] 13.2% | [4] 5% | [5] -1.75% | [6] 27.4%

O=C(NNC(=O)c1cccc(F)c1)c1cccc(F)c1
inactive: [1] -20.6% | [2] -8.1% | [3] -13.3% | [4] 18.9% | [5] -6.4% | [6] -1.75%

C[C@H](CCC(=O)O)[C@H]1CC[C@H]2[C@@H]3CC[C@@H]4C[C@H](O)CC[C@]4(C)[C@H]3CC[C@]12C
inactive: [1] 40% | [2] 31.4% | [3] 10% | [4] 0.75% | [5] 25.8% | [6] 23.6%

CN(C(=O)C12C3C4C1C1C2C3C41C#N)C(C)(C)C (stereo unspecified)
inactive: [1] 20.6% | [2] 6.15% | [3] 2.5% | [4] 11.2% | [5] 20.5% | [6] 19.6%

CN1C(=O)NC(=O)C1(C)C=O (stereo unspecified)
inactive: [1] 2.8% | [2] 0.9% | [3] -2.7% | [4] 5.95% | [5] 10.9% | [6] -12.1%

CC(C)(OC(=O)Nc1ccccc1)c1ccc([N+](=O)[O-])cc1
inactive: [1] -5% | [2] 9.1% | [3] 13.2% | [4] -25.5% | [5] -22.7% | [6] -4.45%

CC(=O)Nc1ccc(S(=O)(=O)N/N=C/c2ccc3c(c2)OCO3)cc1
inactive: [1] 4.85% | [2] -20.2% | [3] 2.55% | [4] 2.15% | [5] -33.7% | [6] -20.5%

Clc1ccccc1N=NNc1ccccc1Cl
inactive: [1] 15.8% | [2] -2.4% | [3] 7.05% | [4] -29.5% | [5] 6.35% | [6] 6.75%

CC(C)CCC(=O)O
inactive: [1] -8.45% | [2] -9.1% | [3] -4.4% | [4] -9.6% | [5] 3.8% | [6] -10.4%

CN(C)c1ccc(SC2OC(CO)C(O)C(O)C2O)cc1 (stereo unspecified)
inactive: [1] -12.8% | [2] -5.25% | [3] -7.3% | [4] -54.5% | [5] 3.7% | [6] -10%

N#CCCn1c(CCC(=O)Nc2ccc(Cl)cc2Cl)n[nH]c1=S
inactive: [1] -8.4% | [2] 0.65% | [3] -6.05% | [4] 13.6% | [5] 1.7% | [6] 2.45%

CNC1C(O)C(OC2C(N)CC(N)C(OC3OC(CN)=CCC3N)C2O)OCC1(C)O (stereo unspecified)
inactive: [1] -17.3% | [2] -43.3% | [3] -34.1% | [4] -15.6% | [5] -25.8% | [6] -5.15%

O=C(O)CCc1ccncc1
inactive: [1] 2.25% | [2] 9% | [3] 12.8% | [4] -1.7% | [5] 7.1% | [6] -0.95%

Cc1cc(/C=C\[N+](=O)[O-])c(C)c2c1oc1ccccc12
inactive: [1] -10.8% | [2] -2.55% | [3] 2.1% | [4] 4.75% | [5] 2.4% | [6] -7.05%

Nc1nnc(Cc2cccc3ccccc23)o1
inactive: [1] -1.05% | [2] -11.4% | [3] -13.1% | [4] -0.7% | [5] -15.6% | [6] 1.1%

O=S(=O)(O)CO
inactive: [1] 16.9% | [2] 4.6% | [3] 26% | [4] 7.35% | [5] -7.7% | [6] 20.4%

CCCCCCC(=O)/C=C/c1ccc(OC)cc1
inactive: [1] -12.5% | [2] -6.55% | [3] -14% | [4] 3.6% | [5] -11.6% | [6] -16.1%

Cc1nnc(N)s/c1=N/O
inactive: [1] 7.5% | [2] 4.6% | [3] 2.45% | [4] -5.55% | [5] 3.15% | [6] -11.6%

FC(F)(F)c1nc(Nc2ccccc2)c2[nH]cnc2n1
inactive: [1] -16.4% | [2] 4.55% | [3] 2.45% | [4] -20.9% | [5] 12.2% | [6] -4.6%

N#C/C(=C/C=C/c1ccccc1)c1ccc([N+](=O)[O-])cc1
inactive: [1] 22% | [2] 23.4% | [3] 24.8% | [4] -8.2% | [5] 36.5% | [6] 18.9%

O=C(NCSC1=NCCS1)NCSC1=NCCS1
inactive: [1] -7.05% | [2] -20.4% | [3] 6.85% | [4] 16.5% | [5] 2.85% | [6] -14.8%

COC(=O)[C@]12CCC(C)[C@H](C)[C@H]1C1=CCC3[C@@]4(C)CC[C@H](OC(C)=O)C(C)(C)C4CC[C@@]3(C)C1(C)C(O)C2 (stereo partly specified)
inactive: [1] 23.1% | [2] -22.5% | [3] -8.45% | [4] 8.5% | [5] -0.4% | [6] 21.9%

COc1ccc(C(O)C2CCCN(C)S2(=O)=O)cc1 (stereo unspecified)
inactive: [1] 13.4% | [2] 21.9% | [3] 2.75% | [4] 15.5% | [5] 30.6% | [6] 15.6%

Nc1c(Cl)ncnc1NCCCCCO
inactive: [1] -5.35% | [2] -4% | [3] -8.75% | [4] -23.7% | [5] -6.95% | [6] -1.95%

— PubChem BioAssay (NCI)
